Screens as filed in PubChem BioAssay.
This is a sample that favours compounds with a hit; in the whole collection about 0.41% have one here.
TRPML1 agonist: agonists of human TRPML1 channel | AID 624414 | 410,000 compounds, 0.12% hits | TRPML1-expressing cells, Ca2+ dye fluorescence, FDSS | Q9GZU1 | activation, % (no concentration beside the values); in the data active = activation above about 50%; inconclusive = mostly about 30% to 49%; also: 0% is about no effect
Target sequence (Q9GZU1 whole entry, looked up): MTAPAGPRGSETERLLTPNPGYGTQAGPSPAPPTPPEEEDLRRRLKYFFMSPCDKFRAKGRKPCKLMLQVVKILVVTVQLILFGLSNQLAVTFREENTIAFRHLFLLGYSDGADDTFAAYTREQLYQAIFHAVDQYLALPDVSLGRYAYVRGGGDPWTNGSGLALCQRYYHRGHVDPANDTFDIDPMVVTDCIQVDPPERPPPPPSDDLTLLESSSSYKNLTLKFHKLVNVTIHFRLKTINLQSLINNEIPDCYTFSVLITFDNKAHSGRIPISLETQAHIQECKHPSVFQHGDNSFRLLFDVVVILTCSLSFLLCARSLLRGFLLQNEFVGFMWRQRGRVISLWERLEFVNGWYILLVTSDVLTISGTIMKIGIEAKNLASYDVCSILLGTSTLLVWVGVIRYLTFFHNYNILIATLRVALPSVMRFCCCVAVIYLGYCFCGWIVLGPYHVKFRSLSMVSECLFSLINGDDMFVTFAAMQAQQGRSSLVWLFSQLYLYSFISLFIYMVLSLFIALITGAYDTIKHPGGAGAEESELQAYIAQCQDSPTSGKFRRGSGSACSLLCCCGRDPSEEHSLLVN
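Tetracycline-induced TRPML1-DL cells are seeded and incubated overnight before loading with a no-wash Ca2+ dye and quencher. Agonist activity is taken from the 110 s fluorescence read following compound pin-transfer on an FDSS, before EC80 54-4 challenge.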
TRPV1 potentiator: human TRPV1 potentiation; Q8NER1; TRPV1-expressing cells, Fluo-8 calcium influx, capsaicin EC20 potentiation; potentiation, % at 8.33 µM; 320,000 compounds, 0.02% hits; AID 540277; in the data active = potentiation above about 80%; inconclusive = between about 30% and that limit; also: 0% is about no effect
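Fluo-8 calcium influx in TRPV1-expressing cells, kinetic read (ex 480/em 520 nm). Compound added and read 3 min for agonist activity, followed by capsaicin at EC20 final and 2 min further read for enhancement.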
A-T KAP1 phos: potential ataxia-telangiectasia treatments restoring KAP-1 phosphorylation; F2112 A-T fibroblasts, KAP-1 phosphorylation AlphaLISA; neocarzinostatin DNA damage 30 min before lysis; Potency, µM (titrated, usually from 57.5 µM), without a hit: top-dose activation, actives largely listed as activators; 320,000 compounds, 0.19% hits; active = well fitted activation curve with a large enough effect; inconclusive = small, poorly fitted or top-dose-only effect; inactive = no such curve, though single readings can be large or run the other way; also: potency is read from the fitted curve at half-maximal effect; % of control where 0% means no effect; nearly all actives have a fitted effect of over 45% in size
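hTERT-immortalized A-T patient fibroblasts (F2112), 500 cells/well in OPTI-MEM, 1% FBS, got compounds for 60 min, then NCS for 30 min at 37C. Lysates were then assayed for phospho-KAP-1 by AlphaLISA (anti-pKAP1 donor, anti-KAP1 acceptor beads), 6 hr at 25C.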
TRPML1 blocker: blocks the human TRPML1 channel | TRPML1-inducible cells, Ca2+ dye fluorescence, FDSS; stronger effect = lower value; inhibition of EC80 agonist-evoked calcium signal | Q9GZU1 | 390,000 compounds, 0.02% hits | activity change, negative = inhibition, % (no concentration beside the values); in the data active = activity change below about -50%; inconclusive = between about -30% and that limit;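 also: stimulus is agonist 54-4 at its EC80 concentration; % is scaled to controls: 0 for no effect and ±100 for the full control effect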
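Calcium fluorescence in TRPML1-DL cells induced overnight with Tet: a 110 s read after compound pin addition, then a 110 s antagonist read after challenge with 54-4 at 4 uM final (EC80).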
TRPV1 agonist: human TRPV1 agonism; activation, % at 8.33 µM; AID 540275; TRPV1-expressing cells, Fluo-8 calcium influx, agonist mode; 320,000 compounds, 0.19% hits; in the data active = activation above about 80%; inconclusive = between about 30% and that limit; also: 0% is about no effect
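Cells expressing TRPV1 were dye-loaded with Fluo-8 and read kinetically: 10 s baseline, 3 min after compound (agonist portion), then 2 min after EC20 capsaicin (allosteric enhancer portion). Calcium-bound dye fluorescence at 480/520 nm.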
Numbers without * were called inactive.

Results for Cc1ccc(S(=O)(=O)N2CCN(c3nc(-n4ccnc4)nc4ccccc34)CC2)cc1 ?
TRPML1 agonist: -1

How did CCOc1ccc(Nc2c(S(=O)(=O)c3ccc(C)cc3)cnc3ccc(F)cc23)cc1 do in these assays?
TRPML1 agonist: 63*; TRPML1 blocker: -13

How did CCN1CCN(CCCN(Cc2ccco2)C(=S)Nc2ccccc2Cl)CC1 do in these assays?
TRPML1 agonist: 0; TRPV1 potentiator: 128*; A-T KAP1 phos: -4%; TRPML1 blocker: -4; TRPV1 agonist: -2

How did COC(=O)c1c(NC(=O)C(=O)N2CCOCC2)sc2c1CCCC2 do in these assays?
TRPML1 agonist: -1; TRPV1 potentiator: -27; A-T KAP1 phos: 5%; TRPML1 blocker: 8; TRPV1 agonist: 87*

Results for O=C(Cc1ccc(OCCC2CCCCC2)cc1)NO ?
TRPML1 agonist: 0

What do the screens show for `Cc1cccc(NC(=O)c2sc3nc(-c4cc5ccc(O)cc5oc4=O)[nH]c(=O)c3c2C)c1`?
TRPML1 agonist: 112*; TRPML1 blocker: inconclusive

How did c1ccc(Nc2ncnc3c2oc2ccccc23)cc1 do in these assays?
TRPML1 agonist: 0; TRPV1 potentiator: -5; TRPML1 blocker: -2; TRPV1 agonist: 81*

How did O=C1N(c2ccc3c(c2)OCCO3)C(c2ccccc2)C1(F)F (centres undefined) do in these assays?
TRPML1 agonist: 3; TRPV1 potentiator: -14; A-T KAP1 phos: -2%; TRPML1 blocker: 9; TRPV1 agonist: 17

How did COc1ccc(NC2c3ncccc3C(=O)N2Cc2cccs2)cc1 (centres undefined) do in these assays?
TRPML1 agonist: 1; TRPV1 potentiator: -31; A-T KAP1 phos: -5%; TRPML1 blocker: -6; TRPV1 agonist: inconclusive

How did CNc1ccc(/C=C/c2ccccc2)cc1 do in these assays?
TRPML1 agonist: -1

How did COc1cc(N(C)C)c(OC)cc1/C=C1\C=Cc2ccccc21 do in these assays?
TRPML1 agonist: 0

Results for CC(=O)c1ccc(NC(=O)CN2CCN(CC(=O)Nc3ccc(C(C)=O)cc3)CC2)cc1 ?
TRPML1 agonist: 0; TRPV1 potentiator: -15; A-T KAP1 phos: 6%; TRPML1 blocker: 5; TRPV1 agonist: -1

Results for O=C(CCCOc1ccc(Cl)cc1Cl)Nc1ccncc1 ?
TRPML1 agonist: 0; TRPV1 potentiator: -1; TRPML1 blocker: 6; TRPV1 agonist: 80*

What do the screens show for `CC(C)(C)n1ncc2c(=O)n(Cc3ccc(C#N)c(F)c3)cnc21`?
TRPML1 agonist: 0; TRPML1 blocker: 8

Results for O=C(C[n+]1csc2ccccc21)c1ccc(O)c(O)c1 ?
TRPML1 agonist: -1

What do the screens show for `C=CCC1[C@H](C)[C@H]2[C@@H]3CC[C@@H](C3)[C@H]2CN1S(=O)(=O)c1ccc(C)cc1` (some centres undefined)?
TRPML1 agonist: 54*; A-T KAP1 phos: 6%; TRPML1 blocker: -13

How did Oc1ccc(Nc2ncnc3c2oc2ccccc23)cc1 do in these assays?
TRPML1 agonist: 0; TRPV1 potentiator: -3; A-T KAP1 phos: 3%; TRPML1 blocker: 2; TRPV1 agonist: inconclusive

How did CCCCN1C(=O)/C(=C/C=C2/CC(C)(C)CN2C)SC1=S do in these assays?
TRPML1 agonist: 53*; TRPV1 potentiator: -2; A-T KAP1 phos: -13%; TRPML1 blocker: -9; TRPV1 agonist: inconclusive

Results for Cc1cc(C)c2c(/C=C/c3ccc(N(C)C)cc3)ccnc2c1 ?
TRPML1 agonist: 3

Results for CC(C)c1ccc(C(=O)C[N+]2(C)CCOCC2)cc1 ?
TRPML1 agonist: 0

How did CCCCNc1c(-c2ccc(SC(C)CC)cc2)nc2ccccn12 (centres undefined) do in these assays?
TRPML1 agonist: 0; TRPV1 potentiator: 6; A-T KAP1 phos: 22µM*; TRPML1 blocker: 46; TRPV1 agonist: inconclusive

Results for O=C(Nc1ccc2c(c1)OCO2)C1CCN(C(=O)CSc2ncnc3ccccc23)CC1 ?
TRPML1 agonist: 0; TRPV1 potentiator: -8; A-T KAP1 phos: -5%; TRPML1 blocker: 16; TRPV1 agonist: 81*

How did C#CCOCCOCCOCCNc1nc(N2CCN(C(=O)[C@H](CCC(=O)O)n3cc(C(N)CO)nn3)CC2)nc(N2CCN(C(=O)[C@H](CCC(=O)O)n3cc(C(N)CO)nn3)CC2)n1 (some centres undefined) do in these assays?
TRPV1 potentiator: -13; A-T KAP1 phos: 0%; TRPV1 agonist: -1

What do the screens show for `CCN1N=C(c2ccccc2)Cn2c1nc1ccccc12`?
TRPML1 agonist: 3; TRPV1 potentiator: -14; TRPML1 blocker: -10; TRPV1 agonist: 90*

How did O=C(c1cc(-c2ccc(Cl)cc2Cl)on1)N1CCOCC1 do in these assays?
TRPML1 agonist: 1; TRPV1 potentiator: -1; A-T KAP1 phos: 12%; TRPML1 blocker: 19; TRPV1 agonist: 83*

How did Cc1cc(Oc2ccccc2)nc(C#N)n1 do in these assays?
TRPML1 agonist: -1

How did CCOc1ccc(C2C(C(=O)OC)=CN(CCOC)C=C2C(=O)OC)cc1 do in these assays?
TRPML1 agonist: 0; TRPV1 potentiator: 8; A-T KAP1 phos: 28µM*; TRPML1 blocker: -8; TRPV1 agonist: 7

What do the screens show for `COc1cc2nc(N3CCCCC3)nc(NC3CC3)c2cc1OC`?
TRPML1 agonist: 0

How did O=S(=O)(c1ccc(N2CCC(c3ccc(Cl)cc3)=N2)cc1)N(CCO)CCO do in these assays?
TRPML1 agonist: 1; TRPV1 potentiator: -3; A-T KAP1 phos: 32µM*; TRPML1 blocker: 37; TRPV1 agonist: 3

Results for Cc1cc(S(=O)(=O)N2CCC(NC(=O)C34CC5CC(CC(C5)C3)C4)CC2)ccc1-n1cnnn1 ?
TRPML1 agonist: -1; TRPV1 potentiator: -12; A-T KAP1 phos: 3%; TRPML1 blocker: -1; TRPV1 agonist: 81*

What do the screens show for `CC(=O)c1ccc(NC(=O)N2CCN(c3cccc(Cl)c3)CC2)cc1`?
TRPML1 agonist: 0; TRPV1 potentiator: 2; A-T KAP1 phos: 6%; TRPML1 blocker: 3; TRPV1 agonist: 0

How did COc1ccc(C(=O)NCCC2=CCCCC2)cc1[N+](=O)[O-] do in these assays?
TRPML1 agonist: 0; TRPV1 potentiator: -26; A-T KAP1 phos: -1%; TRPML1 blocker: 4; TRPV1 agonist: 88*

How did O=C(N/N=C/c1ccccn1)c1ccc(N/N=C/c2ccccn2)cc1 do in these assays?
TRPML1 agonist: 0; TRPV1 potentiator: -16; A-T KAP1 phos: -1%; TRPML1 blocker: 9; TRPV1 agonist: 1
